From PubChem
Methyltransferases – Primary Screen for Target Class Profiling of Small Molecule Inhibitors of Methyltransferases | purified enzyme, MTase-Glo SAH luminescence; stronger effect = lower value | calls only at 40 µM | 3.9% of 25,000 active; call rule not given here
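Each enzyme was reacted with SAM and its substrate, with compounds tested once at 40 uM; SAH formed was read by MTase-Glo luminescence.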
Starred values were filed as active, the others as inactive; i = inactive; + = active, no number; ! = a repeat was not active. The sample as a whole holds a higher share of hits than the screen did. On the % scale 0 is the no-effect control and ±100 the full control effect.

SMILES	Methyltransferases
COc1ccc(-c2n[nH]n3c2nc(=O)c2ccc(C(=O)NCc4ccc(F)cc4)cc23)cc1	i
COCCN(C)C[C@H]1C[C@@H](CO)CN(C(=O)c2ccc(C)c(Cl)c2)C1	i
CCCN1C(=O)c2ccc(-c3ccco3)n2CC1(C)C(=O)NC1CCCCCC1 (centres undefined)	i
COc1ccc2c(c1)CCC1C2CC[C@@]2(C)C1CC[C@@H]2NCCCCCCN1C(=O)CCC1=O (some centres undefined)	i
Cc1noc(C)c1-c1cc(-c2ccncc2)cn2cncc12	i
NC[C@H]1O[C@@H](n2cnc3c(N)ncnc32)[C@H](O)[C@@H]1O	+
N[C@@H](Cc1c[nH]c2ccc(O)cc12)C(=O)O	i
Cc1ccc(C)c(N2C(=O)c3cc4ccccc4n3CC2(C)C(=O)NCCC(C)C)c1 (centres undefined)	i
CC(C)CCn1c(=O)c2ccc(C(=O)NCC(C)C)cc2n2c(=O)n(Cc3ccc(Cl)cc3)nc12	i
O=C(C1CCCN1[S+](=O)([O-])c1cccc(C(F)(F)F)c1)N1CCC(c2nc3ccncc3[nH]2)C1 (centres undefined)	i
CC[N+]1(C/C2=C/CCCCCC2)CCC(NC(=O)C2c3cc(Cl)ccc3Oc3ccc(Cl)cc32)CC1 (centres undefined)	+
Cc1ccc(CN2CC(=O)N(Cc3ccc(Cl)cc3)c3ccccc3S2(=O)=O)cc1	i
CN1CCC(CNc2ccc3ncc(-c4cccc(OC(F)(F)F)c4)n3n2)CC1	+!
COC(=O)CCNC(=O)N1Cc2c(sc3c2CCCC3)-n2cccc2C1c1cccc(C)c1 (centres undefined)	i
CCN1C(=O)c2cc(C(=O)Nc3ccccc3C)nn2CC1(C)C(=O)NC1CCCC1 (centres undefined)	i
CNc1cc2c(Nc3cccc(Br)c3)ncnc2cn1	+
Fc1ccccc1CN1CCC[C@H]1c1nc(-c2ccnc(N3CCOCC3)c2)no1	i
CCNC(=O)N1C[C@@H](F)[C@@H](OCc2nc3ccc(F)cc3[nH]2)C1	i
O=C(CCc1nnc2n(Cc3ccccc3)c(=O)c3ccccc3n12)Nc1ccc(F)cc1	i
Cc1c(Cl)cccc1N1C(=O)c2cc3sccc3n2CC1(C)C(=O)NC1CCCCC1 (centres undefined)	i
CCOC(=O)c1cc(Nc2ccccc2)c2cc(Cl)ccc2n1	i
O=C(O)/C=C/c1ccc(-c2ccc(O)c(C34CC5CC(CC(C5)C3)C4)c2)cc1	+
CCC(C)NC(=O)c1ccc2c(=O)n(C)c3nn(CC(=O)Nc4ccc(Cl)cc4)c(=O)n3c2c1 (centres undefined)	i
COc1ccc(CNC(=O)C2(C)Cn3cnc(C(=O)Nc4cccc5c4CCCC5)c3C(=O)N2C2CC2)cc1 (centres undefined)	i
COc1ccc(OC)c2c1cc1n2CC(C)(C(=O)NC2CCCCC2)N(Cc2cccnc2)C1=O (centres undefined)	+
SMILES	Methyltransferases
COc1ccc(S(=O)(=O)Nc2nc(-c3cccc([N+](=O)[O-])c3)cs2)cc1OC	i
CS(=O)(=O)NC1CCN(c2cc(C3CC(N)C3)nc(N)n2)CC1 (centres undefined)	i
CC[C@H]1CN(c2nc(N)c(C(N)=O)nc2Cl)CCN1C1CCN(Cc2ccc(Cl)cc2)CC1	+
CCOc1cc(CNC(=O)c2ncn3c2C(=O)N(CC)C(C)(C(=O)NC2CCCC2)C3)ccc1OC (centres undefined)	i
CCOc1ccc2cc(-c3nnc(Nc4ccccc4)s3)c(=O)oc2c1	i
CN1CCN(CCCN2c3ccccc3Sc3ccc(C(F)(F)F)cc32)CC1	+
COc1ccc(-c2cc3n(n2)CC(C)(C(=O)NCc2ccccc2OC)N(c2cccc(C)c2C)C3=O)cc1 (centres undefined)	i
CCCC(=O)NCCc1c2n(c3ccc(OC)cc13)CCCc1ccccc1-2	+
CCN1CCN(C(=O)c2ccc(-c3nnc4ccc(NC(=O)C5CC5)cn34)cc2)CC1	i
Oc1ccc(/C=C/c2ccc(/C=C/c3ccc(O)cc3)c(Br)c2)cc1	i
CCCN1C(=O)c2c(C(=O)NCc3ccc(OC)cc3)ncn2CC1(C)C(=O)NC1CCCC1 (centres undefined)	i
O=C(Cn1c(=O)n2nc(-c3ccccc3)nc2c2ccccc21)N1CCN(c2ccccc2F)CC1	i
CN(C)c1ccc(C(=O)NC[C@H]2O[C@@H](CO)[C@@H](O)[C@H]2N(C)CCc2ccccc2)cc1	i
C=Cc1cc2oc(-c3ccc(O)c(F)c3)nc2cc1O	+
CC(=O)N1CCN(C(=O)c2ccc3oc(-c4ccccn4)nc3c2)CC1	i
CC(C)CNC(=O)c1ccc2c(=O)n(C)c3nn(CC(=O)NC4CCCC4)c(=O)n3c2c1	i
CC1=CC(=O)C2(OC3OC(C)C(O)C(OC(=O)/C=C/c4ccccc4)C3O)C=COC(OC3OC(CO)C(O)C(O)C3O)C12 (centres undefined)	+
Cc1cc2c(cc3n2CC(C)(C(=O)NC2CCCCC2)N(CCc2ccccc2)C3=O)o1 (centres undefined)	i
CCOC(=O)c1cc2n(n1)CC(C)(C(=O)NC1CCCCCC1)N(c1ccc3c(c1)OCO3)C2=O (centres undefined)	i
Cc1ccccc1CSc1nnc2n(C)c(=O)c3ccc(C(=O)NC4CCCCC4)cc3n12	i
CCOc1cccc(C2c3cccn3-c3sc4c(c3CN2C(=O)Nc2ccc(C)c(F)c2)CCCC4)c1 (centres undefined)	i
Cn1c(=O)c2ccc(C(=O)NC3CCCC3)cc2n2c(=O)n(CC(=O)Nc3cccc(Cl)c3)nc12	i
Cc1c(Cl)cccc1NC(=O)N1CCn2cccc2C1Cc1ccccc1 (centres undefined)	i
COc1ccc(OC)c(CNC(=O)c2cc3n(n2)CC(C)(C(=O)NC2CCCCC2)N(C)C3=O)c1 (centres undefined)	i
CC(C)(C)CC(C)(C)c1ccc(OCCOCC[N+](C)(C)Cc2ccccc2)cc1	+
SMILES	Methyltransferases
COc1ccccc1Nc1ncc2c(n1)CN(C(=O)c1ccnn1C)CCN2	i
COc1ccc(CCN2C(=O)c3cc4ccccc4n3CC2(C)C(=O)NC2CCCC2)c(OC)c1 (centres undefined)	i
CCN1c2cc(C(=O)NCCc3ccccc3)ccc2C(=O)N2CCCCC21 (centres undefined)	i
Fc1cccc(-c2nnn3c2nc(N2CCCC2)c2cc(Cl)ccc23)c1	i
N#Cc1ccc(COC[C@H]2O[C@@H](n3c(NCc4ccc(Cl)c(Cl)c4)nc4c(N)ncnc43)[C@H](O)[C@@H]2O)cc1	+
CCCCCCCOc1cc2c(cc1/C(C)=C/c1ccc(C(=O)O)cc1)C(C)(C)CCS2(=O)=O	+
Cn1c(=O)c2ccccc2n2c(CCC(=O)NCCc3ccccc3)nnc12	i
O=C(NCCN1CCCCC1)c1cc2n(n1)CCCN(Cc1ccc(Cl)cc1)C2=O	i
Cc1cccc(NC(=O)CSc2nnc3n(C)c(=O)c4ccc(C(=O)NC5CCCCC5)cc4n23)c1	i
CC(C)(O)c1ccc2c(c1)ncn2-c1cccc(-c2ccccc2C#N)c1	+
